BaF3 tox = reduces parental Ba/F3 cell viability, JAK2V617F counter-screen | CellTiter-Glo ATP luminescence | inhibition, % at 5.6 µM | 1.1% of 220,000 active;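 active = inhibition above a per-campaign cutoff, the mean inhibition of all tested compounds plus 3 SD, cut at about 27% in these data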;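 note: 0% = DMSO wells and 100% = JAK Inhibitor I control wells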
IEC-6 cytotox = counter-screen for KLF5 inhibitors: cytotoxicity in IEC-6 cells | IEC-6 cytotoxicity, luminescence viability | inhibition, % at 5 µM | 0.78% of 290,000 active | AID 1825; in the data active = inhibition above about 22%;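 note: 0% = plate median of test compound wells and 100% = cytotoxic reference compound wells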
Ba/F3 V617F tox = lowers viability of Ba/F3 cells expressing EpoR and JAK2V617F; inhibition, % at 5.6 µM; 1.1% of 220,000 active; ATP luminescence;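 active = inhibition above the campaign mean plus 3 SD over all tested compounds, cut at about 24% in these data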;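 note: cytokine-independent growth of Ba/F3 cells driven by EpoR plus mutant JAK2; 0% = DMSO-treated cells and 100% = JAK inhibitor I control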
KLF5 inhibitor = kruppel-like factor 5 inhibition; DLD-1 KLF5 promoter-luciferase reporter, luminescence; inhibition, % at 5 µM; 0.23% of 290,000 active; AID 1700;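 active = inhibition above a per-plate limit of that plate's mean compound inhibition plus 3 SD, cut at about 60% in these data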;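 note: 0% = DMSO wells and 100% = LY294002 at 200 µM; higher means less KLF5 promoter-driven luciferase light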
aSyn UTR inh = 5' untranslated region of α-synuclein, MLPCN primary screen; alpha-synuclein 5'UTR reporter, inhibitor activity; inhibition, % (tested at 7.5 µM); 0.82% of 300,000 active; AID 1813; in the data active = inhibition above about 60%;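 note: H4 neuroglioblastoma cells stably carrying SNCA 5'UTR luciferase fusion; 0% = DMSO wells and 100% = positive control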
APP 5UTR inh = APP translation inhibition; 0.82% of 190,000 active; SH-SY5Y APP 5'UTR-luciferase reporter, luminescence; inhibition, % at 2 µM;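 active = inhibition above a set limit, derived from the sample mean plus 3 SD, cut at about 45% in these data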
* marks the source's active call; other numbers are inactive results; · = no result given. Most compounds without a hit are left out; they make up all but 2.1% or so of the library.

SMILES	BaF3 tox	IEC-6 cytotox	Ba/F3 V617F tox	KLF5 inhibitor	aSyn UTR inh	APP 5UTR inh
CN(CC(=O)Nc1ccccc1Br)C(=O)CCSc1ccc(F)cc1	·	·	·	·	-9	·
CC(C)(C)C1=CC(=O)C(=O)C(C(C)(C)C)=C1	2	5	-1	-5	-21	47*
CC(C)c1ccc(-c2nnn(CCC(=O)O)n2)cc1	4	-1	6	33	118*	82*
O=C(CCC(=O)c1cccs1)Nc1ncccc1O	·	·	·	·	-7	·
Cc1ccc(NC(=O)Cn2nnc(C(=O)NCc3cccs3)c2N)cc1F	·	2	·	0	16	·
Cc1ccc(-n2ncc3c2CC(C)(C)CC3NC(=O)C2CCOCC2)cc1 (configuration not stated)	·	5	·	-9	1	·
CCC1=Nc2cc(C(=O)NCc3ccco3)ccc2Sc2ccccc21	32*	36*	30*	16	30	50*
COC(=O)c1c(NC(=O)c2ccc(OC(C)C)cc2)sc2c1CC(C)(C)NC2(C)C	1	0	-5	-17	103*	-1
COc1ccc2oc(C(=O)NCc3cc(OC)c(OC)cc3OC)c(C)c2c1	·	9	·	-22	-23	·
CN(C)c1ccc(NC(=O)CSc2nc3ccccc3c(=O)n2C2CCCCC2)cc1	6	2	1	-4	29	1
O=C(Nc1nc2ccccc2[nH]1)c1ccc(Cl)cc1	·	17	·	26	66*	·
CCOc1ccc2c(c1)C(C)=CC(C)(C)N2C(=O)Nc1ccccc1F	4	2	-3	-5	-7	-7
O=C(/C=C/c1cccs1)Nc1ccc(Br)cn1	71*	81*	74*	23	-50	92*
CCN(CC(=O)NCc1ccc(Cl)cc1)C(=O)c1ccc(C#N)cc1	·	-3	·	-33	2	·
Cc1ccc2nc(-c3cc(-c4ccccc4)no3)cn2c1	-2	3	-1	-92	86*	·
CC(C)CC1CCCCC1OC(=O)C[N+]1(C)CCCCC1 (configuration not stated)	63*	0	57*	-1	21	-25
CC1(C)CC(N2CCCC2)=CC(=[N+]2CCCCCC2)C1	71*	30*	99*	1	-2	2
CCCCn1c(/C=N/Nc2nc3ccccc3[nH]2)nc2ccccc21	3	4	1	-4	-433	88*
COc1ccc(Cn2c(SCc3ccccc3C)nc3cc(OC)c(OC)cc3c2=N)cc1	2	3	-1	-10	93*	-5
Cc1ccccc1CC1(CO)CCCN(Cc2c(C)nn(C)c2Cl)C1 (configuration not stated)	80*	10	0	-11	-14	9
COc1ccc(N2C(C(C)=O)=NN(c3ccccc3)C2c2cccs2)cc1 (configuration not stated)	48*	2	25*	-64	·	5
O=c1cc(-c2c(F)c(F)c(F)c(F)c2F)oc2ccccc12	9	-2	0	-16	-39	13
COc1ccc(O)c(/C=N/NC(=O)c2c(C)nnn2-c2nonc2N)c1	1	4	-2	-16	64*	41
CC1CCCCC1NC(=O)CSc1nnc(CC(=O)Nc2ccccc2F)n1C (configuration not stated)	·	3	·	-22	-27	·
CC(=O)c1ccc(N(CC(=O)NC2CCCC2)C(=O)c2csnn2)cc1	·	-2	·	-15	-4	·
SMILES	BaF3 tox	IEC-6 cytotox	Ba/F3 V617F tox	KLF5 inhibitor	aSyn UTR inh	APP 5UTR inh
O=C(c1c[nH]c(C(=O)N2CCN(c3ccccc3F)CC2)c1)c1cccc(Cl)c1Cl	12	-4	1	-17	43	57*
COc1cccc(C(=O)Nc2nc3ccccc3s2)c1	·	-1	·	-145	-108	·
CCN1CCN(/C=N/c2nc3c(s2)CCCC3)CC1	2	1	-3	-26	66*	-76
COCCn1c(SCC(=O)/C=C2\N(C)c3ccccc3C2(C)C)nnc1-c1ccncc1	34*	-1	32*	-5	6	4
CCCCCCCCn1cnc2c(N)c(C)c(C)cc21	60*	19	76*	-19	-24	6
Cc1cccc(NC(=S)N/N=C/c2cccc(O)c2)c1C	51*	13	78*	38	-37	·
N#CC1=C(N)OC2=C(CCc3ccccc32)C1c1ccccc1Cl (configuration not stated)	9	-1	5	13	-14	94*
COC(=O)[C@H](Cc1ccccc1)[C@@H](C)OS(N)(=O)=O	·	-10	·	-8	8	·
O=C(CSCc1ccco1)N1CCc2ccccc21	·	-3	·	-127	-83	·
Cc1cccc(Cl)c1OCCCn1ccnc1	·	3	·	12	0	·
CCN(CC)c1ccc(/C=N/n2c(-c3ccccc3Br)n[nH]c2=S)cc1	0	2	3	4	78*	·
Cc1cc(C)n(-c2nc(NCCCN(C)C)c3c4c(sc3n2)CCCC4)n1	1	8	4	-20	-36	·
Cc1ccc(CNC(=O)c2ccc3c(=O)c(O)c(-c4ccc(C)cc4)[nH]c3c2)cc1	·	·	·	·	94*	·
Cc1ccc([N+](=O)[O-])cc1NC(=O)CSc1n[nH]c(-c2cccnc2)n1	·	-3	·	-16	11	·
CCCN(CCC)CCCNC(=O)c1ccc(CS(=O)(=O)c2c(Cl)cccc2Cl)o1	·	0	·	-21	16	·
CCC1=Nc2cc(C(=O)NCc3ccco3)ccc2Sc2ccc(Cl)cc21	73*	22*	20	45	16	95*
O=c1[nH]cnc(O)c1N=Nc1ccccc1	·	-5	·	-26	-71	·
COc1ccc2cc3c(N)nn(C(=O)c4ccc(F)cc4)c3nc2c1	-1	-5	-10	-30	-6	·
CN(C)CCCN(C(=O)c1ccc(S(=O)(=O)N2CCc3ccccc32)cc1)c1nc2ccc(F)cc2s1	·	-7	·	5	1	·
CC(C)NC(=O)Cn1c(SCC(=O)N2c3ccccc3CC2C)nc2ccccc21 (configuration not stated)	95*	-4	3	-33	28	0
COc1ccccc1N1CCN(CC(=O)Nc2nc(C)c(C(=O)N(C)C)s2)CC1	·	3	·	5	7	·
Oc1nc(Nc2ccc(F)cc2)sc1/C=C1\C=Nc2ccccc21	3	-2	-2	-36	-15	·
COc1ccc2cc3c(N)nn(C(=O)c4ccccc4Cl)c3nc2c1	-6	14	-5	-26	65*	·
Cc1ccc(C(c2nnnn2C2CCCC2)N2CCc3ccccc32)cc1 (configuration not stated)	40*	0	6	-11	-60	-11
COCCNC(=O)Cn1cc(/C=C(\C#N)C(=O)NC2CCCC2)c2ccccc21	·	-3	·	-30	-8	·
COc1ccc2c(c1)c(/C=N/Nc1nc3ccccc3[nH]1)c(C)n2C	53*	16	2	-42	-115	·
CCOc1ccccc1OCCC(=O)OCC(=O)Nc1c(C)cc(C)cc1C	·	·	·	·	6	·
